Measurements published in the supplement of paper PMC10941209.

The compounds below were run on HFF (assay: cell viability relative to DMSO control; higher = less cytotoxic). Conditions: 1 µM; 72 h.
Experimental: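 Single-dose cytotoxicity screen of the MMV Pandemic Response Box at 1 uM on human foreskin fibroblasts (HFF), 72 h at 37 C. Viability measured by MTT (OD 550 nm) and normalised to the DMSO control (% survival).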
Compound `NC(=S)N/N=C/c1ncccc1N` has a cell viability of 65.3%.
For `NC(=O)c1cnc2ccc(S(=O)(=O)c3ccccc3)cc2c1Nc1ccc(O)cc1`, the cell viability was 59.5%.
In the case of `CC(C)Nc1nc2cc(Cl)c(Cl)cc2n1[C@H]1O[C@@H](CO)[C@H](O)[C@@H]1O`, the cell viability is reported as 67.8%.
`O=C(NCc1cccc2ccccc12)c1cccs1` was tested, and the cell viability was 66%.
`O=C(NO)C1(CS(=O)(=O)c2ccc(Oc3ccc(Cl)cc3)cc2)CCOCC1` gave a cell viability of 72.6%.
Work on `Fc1ccc(-n2cc(Cn3c(-c4cccc(F)c4)nc4ccccc43)nn2)cc1` yielded a cell viability of 71.1%.
In the case of `CCOC(=O)N1CCN(c2ccc(Cl)cc2)CC1`, the cell viability is reported as 64%.
`Cc1nc2ccc(Oc3ccccc3)cc2c2c1CCN2CCc1ccccc1` was tested, and the cell viability was 76.7%.
In the case of `Cc1nc2ccc(Cl)cc2c(-c2ccccc2)c1CC(=O)O`, the cell viability is reported as 77%.
In the case of `CCOC(=O)N[C@@H]1CC[C@@H]2[C@@H](C1)C[C@H]1C(=O)O[C@H](C)[C@H]1[C@H]2/C=C/c1ccc(-c2cccc(F)c2)cn1`, the cell viability is reported as 55.3%.
Compound `CCOC(=O)/C=C/[C@H](C[C@@H]1CCNC1=O)NC(=O)[C@@H](CC(=O)[C@@H](NC(=O)c1cc(C)on1)C(C)C)Cc1ccc(F)cc1` has a cell viability of 73.2%.
In the case of `CCCCC(CC)CNC(=N)NC(=N)NCCCCCCNC(=N)NC(=N)NCC(CC)CCCC` (stereo not given), the cell viability is reported as 63.4%.
`CC(C)c1ccc(COc2cccc(-c3cc([S+](C)[O-])c(C#N)c(=O)[nH]3)c2)cc1` (stereo not given) gave a cell viability of 76.9%.
Compound `Cc1cc(CCCOc2c(C)cc(-c3noc(C(F)(F)F)n3)cc2C)on1` has a cell viability of 65.5%.
In the case of `O=c1[nH]c(=O)n(Cc2cccc(Oc3ccccc3)c2)cc1Nc1ccccc1`, the cell viability is reported as 63.8%.
`Cc1ccc(N2CCC(CCOc3ccc(S(C)(=O)=O)cc3)CC2)nn1` showed a cell viability of 68.1%.
`O=C(N[C@H](CCS)C(=O)N[C@H](Cc1ccccc1)C(=O)O)c1cc2ccccc2[nH]1` was tested, and the cell viability was 67.6%.
`COC(=O)Nc1nc2cc(Sc3ccccc3)ccc2[nH]1` gave a cell viability of 71.9%.
`CC(C)Cn1c(=O)n(C)c(=O)c2c(-c3cncn3C)n(Cc3cccc4ccccc34)nc21` was tested, and the cell viability was 63.1%.
Work on `CCOCc1nc2c(N)nc3ccccc3c2n1CC(C)(C)O` yielded a cell viability of 70.5%.
`Cc1onc(-c2ccccc2)c1-c1ccc(S(N)(=O)=O)cc1` was tested, and the cell viability was 66.8%.
`Nc1nc(-c2ccccc2)nc2[nH]nc(Nc3ccc(C(F)(F)F)cc3)c12` gave a cell viability of 64.3%.
Compound `CN(Cc1ccc(C(C)(C)C)cc1)Cc1cccc2ccccc12` has a cell viability of 62.8%.
In the case of `Cc1ccccc1NC(=O)Nc1cccc([N+](=O)[O-])c1`, the cell viability is reported as 71.1%.
Work on `CC(=O)Nc1cc(NS(=O)(=O)c2ccc(Cl)cc2)cc2c(Cl)[nH]nc12` yielded a cell viability of 67.2%.
For `O=C(c1nc2c(C(F)(F)F)cc(C3CC3)cn2c1Cl)N1CCN([C@H]2CC[C@H](O)CC2)C(=O)C1`, the cell viability was 61.7%.
`CCc1cc(Cc2cnc(N)nc2N)cc2c1N(C)CCC2C` (stereo not given) showed a cell viability of 71.9%.
`CCc1oc2ccccc2c1C(=O)c1ccc(O)cc1` was tested, and the cell viability was 71.1%.
In the case of `CN(C(=O)C1(c2ccc(Cl)cc2)CCC1)c1ccccc1`, the cell viability is reported as 63.2%.
With `CCc1cc(CCCOc2c(C)cc(-c3noc(C(F)(F)F)n3)cc2C)on1` the cell viability was 69.3%.
Compound `CCCCc1ccc(-c2nc(C)c(C(=O)OC)s2)cc1` has a cell viability of 63.9%.
Work on `CC(C)(C)NC(=O)[C@@H]1C[C@@H]2CCCC[C@@H]2CN1C[C@@H](O)[C@H](Cc1ccccc1)NC(=O)[C@H](CC(N)=O)NC(=O)c1ccc2ccccc2n1` yielded a cell viability of 78.9%.
For `C[C@@H](O)[C@H](N)C(=O)NS(=O)(=O)c1cccc(-c2ccc3[nH]ncc3c2)c1`, the cell viability was 63.3%.
In the case of `O=C(O)c1ccc(-n2nc(-c3ccccc3O)nc2-c2ccccc2O)cc1`, the cell viability is reported as 76.7%.
`COc1ccc2cc3[n+](cc2c1OCCN(CCn1cncn1)Cc1ccc(F)cc1F)CCc1cc2c(cc1-3)OCO2` gave a cell viability of 61.3%.
`CCN(CC)CCCC(C)Nc1ccnc2cc(Cl)ccc12` (stereo not given) gave a cell viability of 66.4%.
Compound `Cc1ccc(S(=O)(=O)Nc2cccc3cccnc23)cc1` has a cell viability of 84.2%.
With `Cc1c[nH]c(=O)nc1NCc1ccccc1` the cell viability was 66.7%.
In the case of `CC[C@@H](CO)NCCN[C@@H](CC)CO`, the cell viability is reported as 76.1%.
`CCCCN1C[C@H](O)[C@@H](O)[C@H](O)[C@H]1CO` showed a cell viability of 63.2%.
